# High-throughput results: PubChem, National Center for Advancing Translational Sciences (NCATS)
# D1 antag = antagonists of human D1 dopamine receptor. P21728. HEK293 TREx D1 cells, calcium flux, dopamine EC80; hits give low values. activity change, negative = inhibition, % at 10 µM. 360,000 compounds, 3.2% hits. AID 504652; in the data active = activity change below about -30%; note: % is set by controls: 0 for no effect and ±100 for the full control effect
#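 After overnight tetracycline induction at 30 C, force-coupled D1 HEK293 cells took up a no-wash calcium dye at room temperature. Compounds were added and monitored 180 s, and the response to EC80 dopamine was then recorded.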
# D3 antag = D3 dopamine receptor (human) antagonism; max response, negative = inhibition, %; AID 652054; 360,000 compounds, 2.5% hits; P35462; D3R cells, DiscoveRx beta-arrestin luminescence, antagonist mode; hits give low values; in the data active = max response below about -50%; note: % is set by controls: 0 for no effect and ±100 for the full control effect
# Target sequence (P35462 whole entry, looked up): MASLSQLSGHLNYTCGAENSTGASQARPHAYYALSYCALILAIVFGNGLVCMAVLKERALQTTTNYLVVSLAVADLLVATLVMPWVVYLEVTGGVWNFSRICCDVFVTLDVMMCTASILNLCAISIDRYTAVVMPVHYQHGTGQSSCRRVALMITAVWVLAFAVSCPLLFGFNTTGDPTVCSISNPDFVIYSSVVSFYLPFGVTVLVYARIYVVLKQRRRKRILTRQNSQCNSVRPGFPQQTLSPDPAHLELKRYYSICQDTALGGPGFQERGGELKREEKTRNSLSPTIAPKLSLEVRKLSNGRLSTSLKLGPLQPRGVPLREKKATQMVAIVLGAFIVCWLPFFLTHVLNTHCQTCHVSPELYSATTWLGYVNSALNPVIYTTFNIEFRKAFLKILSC
#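 Cells plated overnight at 1500 cells/well, then exposed to library compounds with dopamine controls for 90 minutes at 37 degrees C. DiscoveRx reagent added for 30–60 minutes at room temperature; luminescence read, quantitative HTS format.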
# DRD3 agonist = activates the human D3 dopamine receptor; D3R DiscoveRx beta-arrestin cells, luminescence, 90 min; max activation, %; 410,000 compounds, 0.58% hits; AID 652048; in the data active = max activation above about 30%; note: 0% is about no effect
#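 Cells at 1500/well, incubated overnight, then treated with pinned compounds (dopamine as control) for 90 min at 37 degrees C. DiscoveRx reagent added for 30 - 60 minutes at room temperature; luminescence read.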
# D1 potentiator = potentiators of human D1 dopamine receptor; P21728; HEK293 TREx D1 cells, calcium flux, dopamine EC20 potentiation; 360,000 compounds, 0.036% hits; potentiation, % at 10 µM; in the data active = potentiation above about 30%; note: 0% is about no effect
# D1 ag = human D1 receptor agonism; HEK293 T-REx D1 cells, calcium flux, agonist mode; AID 504660; activation, % at 2 µM; 360,000 compounds, 1% hits; P21728; in the data active = activation above about 30%; note: 0% is about no effect
#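 Tetracycline-induced HEK293 TREx D1 cells, force-coupled to calcium signalling, were dye-loaded with a no-wash calcium kit. Compound was pin-added after a 10 s baseline. Fluorescence was read kinetically at 1 cycle/s for 180 s, with calcium rises flagged as agonism.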
# The depositor's hits bear a star; ? = inconclusive; . = not tested or not shown. A selection: hits, their analogues and other compounds. The true share with any hit is near 6.1%.
SMILES,D1 antag,D3 antag,DRD3 agonist,D1 potentiator,D1 ag
O=C(Nc1ccc([N+](=O)[O-])cc1)c1ccc(Cn2cc([N+](=O)[O-])cn2)cc1,-13,-5,0,-5,14
COc1cc(C(=O)N/N=C(\c2ccccc2)c2ccccn2)cc(OC)c1OC,-10,?,-19,-8,0
C=CC[n+]1c(-c2ccc(OC)cc2)csc1NNC(=O)Nc1ccccc1,-18,-6,1,2,3
O=C(Nc1nnc(-c2ccccc2)o1)c1nc2ccccc2s1,-25,7,0,-13,164*
COc1ccc2[nH]c(=O)c(CN(Cc3ccco3)C(=O)c3ccccc3)cc2c1,-3,-88*,-8,1,-1
Cc1ccc(S(=O)(=O)N2CCCN(S(=O)(=O)c3ccc(C)cc3)CC2)cc1,-34*,7,-1,-6,12
COc1ccccc1NC(=O)Cn1c(=O)n(Cc2ccccc2)c(=O)c2c1c1cc(C)ccc1n2C,7,.,3,-2,0
Cc1ccc2c(c1)cc(C(=O)Nc1ccc(F)cc1F)n2C,-5,.,6,-2,0
CC(C)c1cnc2c(c1SCC(=O)NCc1ccccc1)c(=O)n(C)c(=O)n2C,3,.,6,2,0
CCc1ccc(C(=O)c2cn(CC(=O)Nc3cc(OC)ccc3OC)c3ccc(Cl)cc3c2=O)cc1,33,.,-22,4,1
CN1CCN(c2ccc(CNC(=O)C3Cc4c(-c5cccc(F)c5)ccnc4O3)cc2)CC1 (configuration not stated),.,-56*,-13,.,.
COc1cc(NC(=O)CSc2nnc(C)n3c2cc2oc(C)cc23)cc(OC)c1,-23,.,6,-3,-1
COc1ccc([C@]23Cc4ccccc4C(O2)C2=C(O3)C(=O)c3ccccc3C2=O)cc1,-2,.,.,-3,1
COc1ccc(C)cc1NC(=O)C1CCN(S(=O)(=O)c2ccc3[nH]c4c(c3c2)CCCCC4)CC1,-12,.,1,-3,4
Cc1ccccc1-c1nnc(CN2CCN(C(=O)c3ccco3)CC2)o1,-3,1,20,-2,1
CCOC(=O)c1c(NC(=O)/C=C/c2ccc(C)cc2)sc(C(C)=O)c1C,-32*,.,-2,-3,-1
COc1ccccc1C(=O)NC(CCSC)C(=O)NCC(c1ccco1)N(C)C (configuration not stated),-1,-67*,-6,4,1
O=C(N/N=C/c1ccc(O)cc1)c1ccc(NC(=O)c2ccccc2Br)cc1,-47*,?,-2,-8,2
CCC1(c2ccc(OC)cc2)NC(=O)N(CC(=O)c2ccc3c(c2)OCCO3)C1=O (configuration not stated),35,4,2,-2,32*
COc1ccc(-n2cnnc2SCC(=O)Nc2cc(C(C)(C)C)nn2-c2ccccc2)cc1,7,-56*,10,-3,-1
COc1ccc(CC(=O)Nc2cc(Cl)ccc2O)cc1,-35*,-22,-17,-4,16
Nc1nc(C2CC2)c(Sc2sc(N)nc2C2CC2)s1,-49*,8,4,0,24
Cc1cc(C)c(NC(=O)CCn2c(=O)c3cccn3c3ccccc32)c(C)c1,-49*,.,11,3,13
Cc1ccc(C(=O)Nc2ccc(SC(F)F)cc2)s1,-34*,-1,-3,-5,9
CCOCCCNC(=O)C(c1ccc(Cl)cc1)N(Cc1ccc2c(c1)OCO2)C(=O)c1ccccc1O (configuration not stated),-25,.,-9,1,0
SMILES,D1 antag,D3 antag,DRD3 agonist,D1 potentiator,D1 ag
COc1ccc(N2C(=O)CC(Nc3cccc([N+](=O)[O-])c3)C2=O)cc1 (configuration not stated),-33*,2,2,-2,6
CC(=O)N1CCc2cc(Br)cc(S(=O)(=O)CCC(=O)N3CCN(c4ccccc4Cl)CC3)c21,-6,.,-11,0,0
O=C(Nc1ccc(F)c(Cl)c1)N1CCN2CCCCC2C1 (configuration not stated),-7,.,-8,-1,1
COc1ccc2oc(-c3ccc(NC(=O)c4ccc(N5CCOCC5)c([N+](=O)[O-])c4)cc3)nc2c1,-8,82,54*,-5,0
COC(=O)[C@H](C)NC(=O)Nc1cccc(Br)c1,2,0,84*,-1,0
CC(C)(C)C(=O)NC(=S)NNC(=O)c1sc2ccccc2c1Cl,46,1,-8,56*,446*
CC1(c2ccc(Cl)cc2)NC(=O)N(CC(=O)N2CCc3ccccc3C2)C1=O (configuration not stated),28,0,1,1,32*
COc1ccccc1CNCc1ccc(OC)c2ccccc12,.,-13,-3,.,.
COc1ccccc1N1CCN(CCCNC(=O)Nc2ccccc2C)CC1,-42*,-27,-16,-8,2
CC(C)(C)NC(=O)CSC(=Nc1cccc(F)c1)NC#N,-40*,-9,-11,-16,2
CNc1oc(-c2ccc(OCc3ccccc3)cc2)nc1C#N,-32*,13,18,-9,5
COc1ccc(C(CNC(=O)CCOc2ccccc2)N(C)C)cc1 (configuration not stated),-23,-76*,-52,-2,2
COc1ccc(NC(=O)C2=CC(c3ccc(C)cc3)=NS(=O)(=O)N2C)cc1,-33*,13,3,0,18
COc1ccc(-c2nnc(SCC(=O)Nc3ccc(C)cc3)n2C)cc1,-90*,-6,-7,0,0
CCOC(=O)c1c(CC(C)C)csc1/N=C/C1C(=O)CC(C)(C)CC1=O,-4,5,8,-2,32*
Cn1nnc2c(NCc3ccc(Cl)cc3)ncnc21,.,.,-3,0,-1
Nn1c(Cc2ccccc2F)nnc1SCCOc1ccc(Cl)cc1,-39*,16,0,-6,0
COc1ccccc1N1CCN(CC(=O)c2ccc3ccn(C(C)=O)c3c2)CC1,-76*,?,-9,.,1
O=C(NCc1ccccc1F)c1cc2ccccn2n1,-1,.,-19,-2,1
O=C(COC(=O)c1cccc2c1C(=O)c1ccccc1C2=O)NC1CCCCC1,-78*,67,2,3,7
COc1ccc(NC2=C(C(C)=O)C(c3ccccc3)C(C(C)=O)C(C)(O)C2)cc1 (configuration not stated),-4,-3,4,-1,4
Cc1[nH]c2ccccc2c1C(=O)CSC(=S)N(C)C1CCCCC1,-18,-12,-30,-4,4
Cc1nn(-c2ccc(C(=O)NCC(c3ccco3)N3CCCC3)cc2)c(C)c1Cl (configuration not stated),20,-7,57*,-4,7
CN(C)Cc1c(O)ccc2c1O/C(=C\C=C\c1ccccc1)C2=O,7,-20,-11,1,45*
O=C(Nc1ncccc1Cl)C1COc2ccccc2O1 (configuration not stated),9,-26,-16,-7,47*
S=C(Nc1ccc2nsnc2c1)N1CCCCCC1,-15,-17,-9,-1,7
CC(C)(C)NCCOc1ccc(Br)cc1,2,-52*,-10,-3,6
CN1CCc2c(sc(NC(=O)c3ccc(S(=O)(=O)N4CCCC4)cc3)c2C(N)=O)C1,5,-25,1,2,4
CC1(c2cccc(Br)c2)NC(=O)N(CC(=O)c2ccc3c(c2)OCCO3)C1=O (configuration not stated),.,12,1,.,.
